PubChem BioAssay
Active and inactive are the calls of the source.

How the values were obtained:
Albumin (Bos taurus) = Albumin (Bos taurus) (UniProt P02769); assay: compounds binding labelled BSA control protein – biochemical, small-molecule microarray, Alexa647 label, 635/667 nm fluorescence, artefact control for SMM control protein annotation, profiling panel (AID 1118); settings: BSA-A647 binding, fluorescence 635 nm, higher = more signal;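 note: score merges 667 nm emission intensity and signal-to-noise per printed compound spot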
[1] = probe aXIP binding to arrayed compounds – biochemical, NeuroSMM set, 635/667 nm fluorescence, primary screen (AID 1119); settings: small-molecule microarray, higher = more signal, called active from +8 up or from −8 down;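 note: probe is the protein aXip251-270 applied at 1 µg/mL to compound-printed slides; binding of probe to printed compounds measured as 667 nm fluorescence plus signal to noise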
[2] = probe aNOTCH3 binding on compound microarray – biochemical, small-molecule microarray, 635/667 nm fluorescence, primary screen (AID 1120); settings: higher = more signal;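 note: probe is a biotin-tagged antibody raised against NOTCH3 rather than NOTCH3 protein; score merges spot fluorescence near 667 nm with spot signal to noise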
[3] = probe aNOTCH2 binding on compound microarray – biochemical, small-molecule microarray, 635/667 nm fluorescence, primary screen (AID 1121); settings: higher = more signal;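 note: score merges feature fluorescence read at 667 nm with its signal to noise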
[4] = biological target: Carbonic anhydrase 2 (Homo sapiens) (UniProt P00918); assay: compounds binding carbonic anhydrase 2 – biochemical, small-molecule microarray, Alexa647-labelled CAII, profiling panel (AID 1122); settings: CAII-A647 binding fluorescence, higher = more signal
[5] = COS7 lysate on small-molecule microarray, probe aHis, 635 nm (AID 1123); settings: COS7 cell lysate, fluorescence, higher = more signal;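 note: z-score combines 667nm fluorescence intensity with signal-to-noise per printed compound spot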
[6] = probe aLAP1 signal on lysate-treated microarray – cell lysate, small-molecule microarray, COS7 lysate, primary screen (AID 1124); settings: probe aLAP1, fluorescence, higher = more signal;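 note: lysate comes from COS7 cells expressing LAP1 and is applied at 0.3 µg/mL; score merges spot fluorescence near 667 nm with signal-to-noise over triplicate slides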
Sam68 (KHDRBS1) = assay: compounds binding KHDRBS1 protein – biochemical, small-molecule microarray, 635 nm fluorescence, primary screen (AID 1125); settings: higher = more signal;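 note: score merges 667 nm channel intensity with signal to noise over triplicate slides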
[7] = test system: Chordin-like protein 2 (CHRDL2); assay: compounds binding chordin-like 2 – biochemical, small-molecule microarray, 635 nm fluorescence, primary screen (AID 1126); settings: fluorescence 635 nm, higher = more signal;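 note: printed compound slides probed with Chrdl2 protein at 4 µg/mL for 1 h at 4 C; score merges 667 nm emission intensity with signal to noise over three replicate slides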
[8] = biological target: Concanavalin-A (Canavalia ensiformis) (UniProt P02866); assay: compounds binding concanavalin A lectin – biochemical, small-molecule microarray, Alexa647 label, 635 nm, artefact control for SMM control protein annotation, primary screen (AID 1127); settings: ConA-A647 binding fluorescence, higher = more signal;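 note: z combines 667 nm emission intensity with signal-to-noise across three replicate slides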
Chain of Concanavalin-A (Canavalia ensiformis) (P02866 whole entry, looked up): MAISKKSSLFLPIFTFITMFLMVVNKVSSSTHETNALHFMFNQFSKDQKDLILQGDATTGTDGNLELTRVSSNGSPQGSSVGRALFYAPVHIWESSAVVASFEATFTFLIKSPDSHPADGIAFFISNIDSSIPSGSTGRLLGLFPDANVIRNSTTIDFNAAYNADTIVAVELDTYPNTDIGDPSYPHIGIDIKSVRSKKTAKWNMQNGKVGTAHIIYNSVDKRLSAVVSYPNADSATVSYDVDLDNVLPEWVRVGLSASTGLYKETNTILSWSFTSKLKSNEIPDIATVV

Chain of Albumin (Bos taurus) (P02769 whole entry, looked up): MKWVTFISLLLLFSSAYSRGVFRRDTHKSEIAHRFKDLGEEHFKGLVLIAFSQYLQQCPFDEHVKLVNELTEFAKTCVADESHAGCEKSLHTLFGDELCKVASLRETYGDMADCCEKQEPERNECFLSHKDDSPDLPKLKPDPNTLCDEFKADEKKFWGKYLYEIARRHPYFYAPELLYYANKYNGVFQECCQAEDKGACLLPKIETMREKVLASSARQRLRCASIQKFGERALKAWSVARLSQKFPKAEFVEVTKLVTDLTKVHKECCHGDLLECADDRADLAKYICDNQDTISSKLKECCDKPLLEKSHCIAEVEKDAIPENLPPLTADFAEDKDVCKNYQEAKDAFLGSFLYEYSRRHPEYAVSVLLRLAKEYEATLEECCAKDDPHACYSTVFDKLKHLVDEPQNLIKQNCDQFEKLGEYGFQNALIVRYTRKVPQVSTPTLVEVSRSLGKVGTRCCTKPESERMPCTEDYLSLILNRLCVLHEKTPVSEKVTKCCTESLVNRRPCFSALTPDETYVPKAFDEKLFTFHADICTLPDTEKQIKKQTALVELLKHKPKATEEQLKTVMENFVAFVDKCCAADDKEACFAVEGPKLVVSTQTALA

Row | SMILES | composite z-score (Albumin (Bos taurus)) | composite Z-score [1] | composite z-score [2] | composite z-score [3] | composite z-score [4] | composite z-score [5] | composite z-score [6] | composite z-score (Sam68 (KHDRBS1)) | composite z-score [7] | composite z-score [8]
1 | O=C(O)[C@H]1C[C@H]2C(=O)N[C@@H](Cc3ccccc3)C(=O)N2[C@H]1c1cccc(OCCO)c1 | -1.09 | 0.309 (inactive) | 0.182 | -0.0609 | 0.634 | 0.26 | -0.0699 | 1.05 | 1.01 | 0.95
2 | C=C[C@H](C)[C@H](OC(=O)Nc1ccc(OC)cc1)c1ccc(OCCO)cc1 | -0.381 | 0.838 (inactive) | -0.279 | -0.209 | 0.464 | 0.718 | 0.434 | -0.321 | -1.18 | -1.35
3 | C[C@]1(C(=O)NCC(F)(F)F)c2ccccc2C(=O)N(Cc2ccccc2)[C@H]1c1ccc(CO)cc1 | -1.14 | -0.222 (inactive) | -0.221 | -0.123 | 0.448 | -0.145 | 0.498 | -1.22 | -1.7 | 0.0038
4 | CC(C)C[C@@H]1NC(=O)CNC(=O)[C@@]23C(=O)N[C@@H](Cc4ccccc4)C2[C@H](C)[C@@]2(C)O[C@H]2C3/C=C/C/C=C\CNC1=O (stereo not given in full) | -0.007 | 0.692 (inactive) | 0.0026 | -0.102 | 0.461 | 0.718 | 0.461 | 1.29 | 0.764 | -0.404
5 | COC(=O)[C@@]1(Cc2ccccc2CN=[N+]=[N-])N=C(c2ccc(OCCCO)cc2)O[C@H]1c1ccccc1CN=[N+]=[N-] | -0.747 | -0.221 (inactive) | -0.15 | -0.101 | 0.885 | 1.77 | 0.017 | -0.63 | -1.42 | 0.114
6 | CCCCCN1CC=CC23O[C@@H]4C=CCOC(=O)[C@@H]4[C@H]2C(=O)N(CCO)[C@@H]3C1=O (stereo not given in full) | -0.141 | 0.403 (inactive) | -0.221 | -0.14 | 0.907 | 1.28 | -0.0117 | -0.263 | -1.33 | -0.502
7 | O=C1C2C=CC(C(O)c3ccc(I)cc3)N(Nc3ccccc3)C2C(=O)N1c1ccccc1 (stereo not given) | 0.778 | 0.284 (inactive) | 0.273 | 0.11 | 0.738 | 2.87 | 0.635 | 1.34 | -0.409 | 1.16
8 | C=C(C)C1CCC(C(O)C2C=CC3C(=O)N(C)C(=O)C3N2Nc2cc(OC)c(OC)c(OC)c2)CC1 (stereo not given) | 0.941 | -0.0192 (inactive) | 0.263 | -0.0598 | 0.703 | 1.46 | 0.0507 | 1.29 | 0.464 | 0.974
9 | NC(=O)NCC#Cc1ccc2c(c1)[C@]1(C(=O)N2)[C@H](C(=O)N2CCN(c3ncccn3)CC2)[C@H]2C(=O)O[C@H](c3ccccc3)[C@H](c3ccccc3)N2[C@@H]1c1ccc(OCCO)cc1 | 0.003 | 0.17 (inactive) | 0.127 | -0.084 | 0.236 | 0.944 | 0.241 | 0.982 | 0.106 | 0.972
10 | COCCOC(=O)N1C(=O)[C@@]2(c3cc(C#Cc4ccc(OC)cc4)ccc31)[C@H](c1ccc(OCCO)cc1)N1[C@H](c3ccccc3)[C@H](c3ccccc3)OC(=O)[C@H]1[C@@H]2C(=O)Nc1nc2ccccc2s1 | 0.862 | -0.436 (inactive) | -0.0967 | 0.0402 | 0.309 | 1.3 | 0.176 | 1.29 | -0.122 | 1.13
11 | CN(C)C(=O)[C@@]1(Cc2ccccc2)COC(c2ccc(OCCCO)cc2)=N1 | 0.66 | -0.655 (inactive) | -0.507 | -0.308 | 0.541 | 2.86 | 0.178 | 0.581 | 0.26 | 0.113
12 | C=CCC(OC(C)=O)[C@@H]1[C@@H](N(Cc2cccc3ccccc23)C(=O)Cc2ccc(F)cc2)c2cc(OCCCO)ccc2N1C(=O)c1ccc(-c2ccccc2)cc1 (stereo not given in full) | 0.621 | -0.248 (inactive) | 0.0847 | 0.054 | -0.119 | 0.644 | 0.505 | -0.738 | -0.335 | -1.6
13 | COc1ccc(C(O)C2C=CC3C(=O)N(c4ccccc4)C(=O)C3N2Nc2ccccc2)cc1 (stereo not given) | 1.01 | -0.135 (inactive) | 0.331 | -0.0501 | 0.781 | 2.89 | 0.326 | 1.17 | -0.154 | 1.14
14 | C=CCC(OC(C)=O)[C@@H]1[C@@H](N(Cc2ccc(-c3cccc(C(F)(F)F)c3)o2)C(=O)Cc2ccc(OC)cc2)c2cc(OCCCO)ccc2N1C(=O)Cc1ccc2ccccc2c1 (stereo not given in full) | 0.315 | -0.0998 (inactive) | -0.158 | -0.14 | -0.121 | 0.631 | -0.31 | -0.0204 | -0.0929 | -0.0477
15 | COCCCNC(=O)[C@@]1(c2ccc([N+](=O)[O-])cc2)CC(=O)N(C(C)C)[C@@H]1c1ccc(CO)cc1 | 0.224 | -0.786 (inactive) | -0.424 | -0.0282 | 0.729 | 0.198 | 1.25 | 0.353 | 0.454 | -1.5
